# Reference: PubChem BioAssay (Tox21)
# Results filed as inconclusive are left out. Where a call stands in place of a potency, no number is given. Calls of active or inactive are those of the source. Unless noted, calls follow the shape of the dose curve; as a rule, active = well fitted curve in the direction sought with a large enough effect in the repeat runs; inconclusive = weak or mixed curves; inactive = no such curve, though single readings can be large; an effect the other way counts as inactive or inconclusive.
# Tested on: not listed separately
# Experiment: qHTS assay to identify small molecule agonists of the peroxisome proliferator-activated receptor delta (PPARd) signaling pathway - cell viability counter screen (AID 743211); also: nearly all actives have a fitted effect of over 55% in size
# Details: PPARd-bla HEK293H viability, CellTiter-Glo luminescence, 17 h; series mostly up to 62.6 µM
# In short: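 Viability was measured as CellTiter-Glo luminescence (30 min, room temperature) in the same wells as the beta-lactamase readout. GeneBLAzer PPARd UAS-bla HEK293H cells received compound after 5 h plating and were incubated 17 h at 37 C.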
row,SMILES,Potency
1,CC(C)(C)c1cc(C=O)cc(C(C)(C)C)c1O,inactive
2,C1CCN(CN2CCCCC2)CC1,inactive
3,CC/C=C/CCO,inactive
4,O=C1CCCN1CCO,inactive
5,O=C(NC1CCN(CCc2c[nH]c3ccccc23)CC1)c1ccccc1,inactive
6,CC(O)CN (stereo not drawn),inactive
7,CC(=O)Nc1ccccc1O,inactive
8,O=c1[nH]nc(-c2ccc([N+](=O)[O-])o2)o1,inactive
9,C=CC(=O)NC(C)(C)C,inactive
10,CCc1cnc(C(=O)O)c(C(=O)O)c1,inactive
11,NC(=O)c1cc[n+](CC2=C(C(=O)[O-])N3C(=O)[C@@H](NC(=O)Cc4cccs4)[C@H]3SC2)cc1,inactive
12,CCCC1CCOC(C)S1 (stereo not drawn),inactive
13,CC1(COc2ccc(CC3SC(=O)NC3=O)cc2)CCCCC1 (stereo not drawn),inactive
14,CCC(CC)C(=O)O,inactive

# Tested on: not listed separately
# Experiment: qHTS assay to identify small molecule antagonists of the peroxisome proliferator-activated receptor delta (PPARd) signaling pathway - cell viability counter screen (AID 743213); also: nearly all actives have a fitted effect of over 50% in size; also: potency is read from the fitted curve at half-maximal effect
# Details: PPARd-bla HEK293H viability, CellTiter-Glo luminescence, 17 h; series mostly up to 62 µM
# In short: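 HEK293H PPARd UAS-bla cells, 5 h pre-incubation, compound + L165041 300 nM final, 17 h 37 C; B/G FRET substrate 2 h RT; then CellTiter-Glo 30 min RT, luminescence.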
row,SMILES,Potency
1,CCCCCC1CCC(=O)O1 (stereo not drawn),inactive
2,CC/C=C\CCO,inactive
3,Nc1ncnc2c1ncn2[C@@H]1O[C@H](CO)[C@@H](O)[C@H]1O,inactive
4,O=C(OCCN1CCOCC1)c1cccnc1Nc1cccc(C(F)(F)F)c1,inactive
5,OCCc1ccncc1,inactive
6,O=C(O)COCC(=O)O,inactive
7,CCn1nc(Cc2ccccc2)cc1C1CCN(C[C@H]2C[C@H](N(C)[C@@H](C(=O)O)C(C)C)C[C@@H]2c2cccc(F)c2)CC1,inactive
8,Cc1c(Cl)cccc1Nc1ccccc1C(=O)O,inactive
9,CCCCOC(=O)CC#N,57.6 µM (active)
10,O=C(Nc1ccc2c(c1)Cc1ccccc1-2)C(F)(F)F,inactive
11,CCOC(=O)CC(O)(CC(=O)OCC)C(=O)OCC,inactive
12,Clc1nc2ccccc2nc1Cl,inactive
13,COC(=O)C(C)(C)C,inactive
14,CCCCCCCCCC(C)C=O (stereo not drawn),inactive
15,CC(=O)S[C@H](C(=O)N[C@H]1Cc2ccccc2[C@H]2CCC[C@@H](C(=O)O)N2C1=O)C(C)C,inactive
16,CC(C)CCCCCOC(=O)CS,inactive
17,NC(=O)c1ccccc1,inactive
18,COC(=O)Cc1cccc2ccccc12,inactive
19,OCCOc1cccc(OCCO)c1,inactive
20,Nc1ccccc1Nc1ccccc1,inactive

row,SMILES,Potency
1,CC(CC(C#N)(c1ccccc1)C(C)C)N(C)C (stereo not drawn),inactive
2,NC(=O)c1ccccc1C(N)=O,inactive
3,CC(=O)OCC(=O)[C@@]1(O)CC[C@H]2[C@@H]3CCC4=CC(=O)C=C[C@]4(C)[C@@]3(F)[C@@H](O)C[C@@]21C,inactive
4,CC(=O)Nc1cccc(N)c1,inactive
5,C=CCCC,inactive
6,CC(C)(C)c1cc(C=O)cc(C(C)(C)C)c1O,inactive
7,C1CCN(CN2CCCCC2)CC1,inactive
8,CC/C=C/CCO,inactive
9,O=C1CCCN1CCO,inactive
10,O=C(NC1CCN(CCc2c[nH]c3ccccc23)CC1)c1ccccc1,inactive
11,CC(O)CN (stereo not drawn),inactive
12,CC(=O)Nc1ccccc1O,inactive
13,O=c1[nH]nc(-c2ccc([N+](=O)[O-])o2)o1,inactive
14,C=CC(=O)NC(C)(C)C,inactive
15,CCc1cnc(C(=O)O)c(C(=O)O)c1,inactive
16,NC(=O)c1cc[n+](CC2=C(C(=O)[O-])N3C(=O)[C@@H](NC(=O)Cc4cccs4)[C@H]3SC2)cc1,inactive
17,CCCC1CCOC(C)S1 (stereo not drawn),4.9 µM (active)
18,CC1(COc2ccc(CC3SC(=O)NC3=O)cc2)CCCCC1 (stereo not drawn),inactive
19,CCC(CC)C(=O)O,inactive

# Target: Peroxisome proliferator-activated receptor delta (Homo sapiens) (UniProt Q03181)
# Sequence (Q03181 whole entry, looked up): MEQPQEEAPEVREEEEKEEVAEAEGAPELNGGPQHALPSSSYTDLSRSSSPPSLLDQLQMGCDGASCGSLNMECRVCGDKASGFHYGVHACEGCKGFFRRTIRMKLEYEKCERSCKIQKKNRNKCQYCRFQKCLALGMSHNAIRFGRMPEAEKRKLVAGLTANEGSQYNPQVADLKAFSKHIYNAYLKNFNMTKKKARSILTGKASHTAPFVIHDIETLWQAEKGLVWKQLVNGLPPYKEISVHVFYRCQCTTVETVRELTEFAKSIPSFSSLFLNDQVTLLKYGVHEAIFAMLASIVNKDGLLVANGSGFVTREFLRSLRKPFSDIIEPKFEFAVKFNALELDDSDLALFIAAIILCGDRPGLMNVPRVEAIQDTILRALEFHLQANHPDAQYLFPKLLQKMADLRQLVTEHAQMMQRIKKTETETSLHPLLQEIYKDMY
# Experiment: qHTS assay to identify small molecule antagonists of the peroxisome proliferator-activated receptor delta (PPARd) signaling pathway (AID 743215; active = well fitted inhibition curve with a large enough effect in the signal ratio in the repeat runs, not every such curve was filed as active; the % refers to the signal ratio;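 also: cells stimulated with agonist L165041 at 300 nM final during compound exposure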)
# Details: HEK293H PPARd-UAS-bla, beta-lactamase FRET ratio, antagonist, 17 h; series mostly up to 62 µM
# In short: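 With L165041 present at 300 nM final, compounds were incubated 17 h at 37 C on PPARd UAS-bla HEK293H cells. A FRET-based beta-lactamase substrate was then applied for 2 h at room temperature and fluorescence intensity recorded.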
row,SMILES,outcome
1,Clc1nc2ccccc2nc1Cl,inactive
2,COC(=O)Cc1cccc2ccccc12,inactive
3,C=CCCC,inactive
4,C1CCN(CN2CCCCC2)CC1,inactive
5,O=C1CCCN1CCO,inactive
6,O=c1[nH]nc(-c2ccc([N+](=O)[O-])o2)o1,inactive
7,CCC(CC)C(=O)O,inactive

# Target: Bile acid receptor (Homo sapiens) (UniProt Q96RI1)
# Sequence (Q96RI1 whole entry, looked up): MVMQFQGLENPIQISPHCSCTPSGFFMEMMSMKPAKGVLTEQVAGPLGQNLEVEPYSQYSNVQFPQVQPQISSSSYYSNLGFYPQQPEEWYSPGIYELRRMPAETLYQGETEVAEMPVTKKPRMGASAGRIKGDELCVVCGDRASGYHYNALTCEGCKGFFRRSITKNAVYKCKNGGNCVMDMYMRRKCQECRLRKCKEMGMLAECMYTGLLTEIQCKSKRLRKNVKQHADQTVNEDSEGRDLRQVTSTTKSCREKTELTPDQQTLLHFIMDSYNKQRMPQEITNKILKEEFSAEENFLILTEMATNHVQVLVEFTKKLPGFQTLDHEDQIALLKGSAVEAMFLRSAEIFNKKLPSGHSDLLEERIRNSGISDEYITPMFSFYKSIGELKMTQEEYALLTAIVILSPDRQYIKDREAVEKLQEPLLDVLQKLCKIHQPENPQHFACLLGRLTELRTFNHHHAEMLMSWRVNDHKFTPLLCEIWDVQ
# Experiment: qHTS assay to identify small molecule antagonists of the farnesoid-X-receptor (FXR) signaling pathway (AID 743217; active = well fitted inhibition curve with a large enough effect in the signal ratio in the repeat runs, not every such curve was filed as active; the % refers to the signal ratio)
# Details: HEK293T FXR-UAS-bla, beta-lactamase ratio, CDCA-stimulated, 16 h; series mostly up to 62.6 µM
# In short: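 In this cell-based antagonist screen, inhibition of CDCA-driven (50 uM final) UAS-beta-lactamase expression in HEK 293T cells was measured by FRET fluorescence following 16 h compound exposure at 37 °C.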
row,SMILES,outcome
1,CCCCCC1CCC(=O)O1 (stereo not drawn),inactive
2,CC/C=C\CCO,inactive
3,Nc1ncnc2c1ncn2[C@@H]1O[C@H](CO)[C@@H](O)[C@H]1O,inactive
4,OCCc1ccncc1,inactive
5,O=C(O)COCC(=O)O,inactive
6,Cc1c(Cl)cccc1Nc1ccccc1C(=O)O,inactive
7,O=C(Nc1ccc2c(c1)Cc1ccccc1-2)C(F)(F)F,inactive
8,COC(=O)C(C)(C)C,inactive
9,CCCCCCCCCC(C)C=O (stereo not drawn),inactive
10,CC(=O)S[C@H](C(=O)N[C@H]1Cc2ccccc2[C@H]2CCC[C@@H](C(=O)O)N2C1=O)C(C)C,inactive
11,NC(=O)c1ccccc1,inactive
12,CC(CC(C#N)(c1ccccc1)C(C)C)N(C)C (stereo not drawn),inactive
13,CC(C)(C)c1cc(C=O)cc(C(C)(C)C)c1O,inactive
14,CC/C=C/CCO,inactive
15,CC(=O)Nc1ccccc1O,inactive
16,C=CC(=O)NC(C)(C)C,inactive
17,NC(=O)c1cc[n+](CC2=C(C(=O)[O-])N3C(=O)[C@@H](NC(=O)Cc4cccs4)[C@H]3SC2)cc1,inactive
18,CC1(COc2ccc(CC3SC(=O)NC3=O)cc2)CCCCC1 (stereo not drawn),inactive

# Tested on: not listed separately
# Experiment: qHTS assay to identify small molecule agonists of the farnesoid-X-receptor (FXR) signaling pathway - cell viability counter screen (AID 743218); also: nearly all actives have a fitted effect of over 45% in size
# Details: FXR-bla HEK293T viability, CellTiter-Glo luminescence, 16 h; series mostly up to 62.6 µM
# In short: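 After 16 h at 37 C with test compounds, FXR-bla HEK 293T cells were given LiveBLAzer B/G substrate for 2 h at RT and then CellTiter-Glo; luminescence was taken after 30 min.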
row,SMILES,Potency
1,CCCCCC1CCC(=O)O1 (stereo not drawn),inactive
2,Nc1ncnc2c1ncn2[C@@H]1O[C@H](CO)[C@@H](O)[C@H]1O,inactive
3,O=C(OCCN1CCOCC1)c1cccnc1Nc1cccc(C(F)(F)F)c1,inactive
4,OCCc1ccncc1,inactive
5,O=C(O)COCC(=O)O,inactive
6,CCn1nc(Cc2ccccc2)cc1C1CCN(C[C@H]2C[C@H](N(C)[C@@H](C(=O)O)C(C)C)C[C@@H]2c2cccc(F)c2)CC1,inactive
7,Cc1c(Cl)cccc1Nc1ccccc1C(=O)O,inactive
8,CCCCOC(=O)CC#N,inactive
9,O=C(Nc1ccc2c(c1)Cc1ccccc1-2)C(F)(F)F,inactive
10,CCOC(=O)CC(O)(CC(=O)OCC)C(=O)OCC,inactive
11,Clc1nc2ccccc2nc1Cl,inactive
12,COC(=O)C(C)(C)C,inactive
13,CCCCCCCCCC(C)C=O (stereo not drawn),inactive
14,CC(=O)S[C@H](C(=O)N[C@H]1Cc2ccccc2[C@H]2CCC[C@@H](C(=O)O)N2C1=O)C(C)C,inactive
15,CC(C)CCCCCOC(=O)CS,inactive
16,COC(=O)Cc1cccc2ccccc12,inactive
17,OCCOc1cccc(OCCO)c1,inactive
18,Nc1ccccc1Nc1ccccc1,inactive

row,SMILES,Potency
1,CC(CC(C#N)(c1ccccc1)C(C)C)N(C)C (stereo not drawn),inactive
2,NC(=O)c1ccccc1C(N)=O,inactive
3,CC(=O)OCC(=O)[C@@]1(O)CC[C@H]2[C@@H]3CCC4=CC(=O)C=C[C@]4(C)[C@@]3(F)[C@@H](O)C[C@@]21C,inactive
4,CC(=O)Nc1cccc(N)c1,inactive
5,C=CCCC,inactive
6,CC(C)(C)c1cc(C=O)cc(C(C)(C)C)c1O,inactive
7,C1CCN(CN2CCCCC2)CC1,inactive
8,CC/C=C/CCO,inactive
9,O=C(NC1CCN(CCc2c[nH]c3ccccc23)CC1)c1ccccc1,inactive
10,CC(O)CN (stereo not drawn),inactive
11,CC(=O)Nc1ccccc1O,inactive
12,O=c1[nH]nc(-c2ccc([N+](=O)[O-])o2)o1,inactive
13,CCc1cnc(C(=O)O)c(C(=O)O)c1,inactive
14,NC(=O)c1cc[n+](CC2=C(C(=O)[O-])N3C(=O)[C@@H](NC(=O)Cc4cccs4)[C@H]3SC2)cc1,inactive
15,CCCC1CCOC(C)S1 (stereo not drawn),inactive
16,CC1(COc2ccc(CC3SC(=O)NC3=O)cc2)CCCCC1 (stereo not drawn),inactive
17,CCC(CC)C(=O)O,inactive
